Results filed as inconclusive are left out. Active and inactive are the calls of the source. Calls follow the shape of the dose curve; as a rule, active = well fitted curve in either direction with a large enough effect (not every such curve was filed as active); inconclusive = small, poorly fitted or top-dose-only effect, or another doubt; inactive = flat fitted curve, though single readings scatter.
Assay: AP1 Signaling Pathway (AID 357)
Conditions: ME-180 (cervical carcinoma) AP-1-bla reporter, EGF-induced, beta-lactamase ratio, 5 h; at 17.2 µM (top of the series) unless noted
How it was run: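 Titration-series screen for positive or negative modulators of EC50 EGF-induced signaling in ME-180 cells carrying an AP-1-driven beta-lactamase reporter. After 5 hours at 37 degrees Celsius, CCF4 460nm/530nm emission ratio gave %Activity; AC50 values derived.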
% is scaled to controls: 0 for no effect and ±100 for the full control effect.

Activity change, negative = inhibition, inactive:
CCOP(=O)(c1ccccc1)C1(C#N)CCCC1 (stereo unspecified) 8.95%
c1cncc(Oc2cccc(Oc3cccnc3)c2)c1 -6.49%
CC(=O)NC(=O)Nc1sc(=S)n(C)c1C -0.255%
COc1ccccc1N(O)C1CC(=O)N(c2ccc(F)cc2)C1=O (stereo unspecified) -0.204%
CCOc1ccc(C2CC(c3ccccc3)Nc3nc(N)nn32)cc1 (stereo unspecified) -4.28%
O=C(O)C1[C@H]2C(=O)N(Cc3cccs3)C[C@]23C=C[C@H]1O3 (stereo partly specified) 4.68%
O=c1c(-c2ccc(Cl)cc2)[n+]([O-])c2ccccc2n1O -1.42%
Cn1c(=O)c2c(nc(NCc3ccc4c(c3)OCO4)n2Cc2ccccc2Cl)n(C)c1=O -22.3%
CCOC(=O)C(C)c1nc2ccccc2[nH]c1=O (stereo unspecified) 3.01%
CC(NC(=O)Nc1ncccn1)(C(F)(F)F)C(F)(F)F 1.93%
COc1cc(C2C(C#N)=C(N)Oc3cc(C)n(Cc4ccccn4)c(=O)c32)cc2c1OCO2 (stereo unspecified) -7.44%
O=C1C(=O)N(CCN2CCOCC2)C(c2ccccn2)/C1=C(/O)c1ccc(F)cc1 (stereo unspecified) 10.4%
COC(=O)c1ccc(C2/C(=C(\O)c3cccc(OC)c3)C(=O)C(=O)N2CCCN(C)C)cc1 (stereo unspecified) 2.5%
O=C1C2ON(c3ccccc3)C(c3ccncc3)C2C(=O)N1c1ccc(Br)cc1 (stereo unspecified) -1.42%
CCn1c(SCC(=O)NC2CCCCC2C)nnc1-c1ccc(OC)cc1 (stereo unspecified) -8.83%
Cc1cc(C)n(C(=O)CNC(=O)c2cccs2)n1 10.9%

From PubChem BioAssay (NCATS)
